Screen size: about 5,500 compounds; about 2,000 (36%) were called active. Not shown: some 18% with an inconclusive outcome. Cut-off read from the data, not from the text of the source: active = normalized growth mostly below about 0.91 (no sharp cut-off); inconclusive = no clear call, values can overlap the other calls; inactive = mostly above about 0.92. Some of the results follow.
Assay: chemical genetic growth profiling, strain panel (AID 1159580);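 note: tested at 20 µM; growth read once vehicle control cultures reached saturation at 30 °C; 1 = growth at the plate median or of vehicle wells; lower values mean less growth of the strain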
Conditions: growth OD
[1] = S. cerevisiae deletion strains, locus YAL013W, strain DEP1, hits give low values
[2] = S. cerevisiae deletion strains, locus YBR229C, strain ROT2, hits give low values
[3] = S. cerevisiae deletion strains, locus YDL101C, strain DUN1, hits give low values
[4] = S. cerevisiae deletion strains, locus YDR150W, strain NUM1, hits give low values
[5] = S. cerevisiae deletion strains, locus YEL061C, strain CIN8, hits give low values
[6] = S. cerevisiae deletion strains, locus YGR078C, strain PAC10, hits give low values
[7] = S. cerevisiae deletion strains, locus YHR030C, strain SLT2, hits give low values
[8] = S. cerevisiae deletion strains, locus YHR087W, strain rtc3, hits give low values
[9] = S. cerevisiae deletion strains, locus YJL187C, strain SWE1, hits give low values
[10] = S. cerevisiae deletion strains, locus YJR043C, strain POL32, hits give low values
[11] = S. cerevisiae deletion strains, locus YJR075W, strain HOC1, hits give low values
[12] = S. cerevisiae deletion strains, locus YKL190W, strain CNB1, hits give low values
[13] = S. cerevisiae deletion strains, locus YLR039C, strain RIC1, hits give low values
[14] = S. cerevisiae deletion strains, locus YLR058C, strain SHM2 (second series), hits give low values
[15] = S. cerevisiae deletion strains, locus YLR085C, strain ARP6, hits give low values
[16] = S. cerevisiae deletion strains, locus YLR262C, strain YPT6, hits give low values
[17] = S. cerevisiae deletion strains, locus YML094W, strain GIM5, hits give low values
[18] = S. cerevisiae deletion strains, locus YMR219W, strain ESC1, hits give low values
[19] = S. cerevisiae deletion strains, locus YMR263W, strain SAP30, hits give low values
[20] = S. cerevisiae deletion strains, locus YMR307W, strain GAS1, hits give low values
[21] = S. cerevisiae deletion strains, locus YNL153C, strain GIM3, hits give low values
[22] = S. cerevisiae deletion strains, locus YNL298W, strain CLA4 (second series), hits give low values
[23] = S. cerevisiae deletion strains, locus YNL322C, strain KRE1, hits give low values
[24] = S. cerevisiae deletion strains, locus YNR030W, strain Alg12, hits give low values
[25] = S. cerevisiae deletion strains, locus YPL055C, strain LGE1, hits give low values
[26] = S. cerevisiae deletion strains, locus YPL241C, strain CIN2, hits give low values
[27] = S. cerevisiae deletion strains, locus YPR135W, strain CTF4, hits give low values
[28] = S. cerevisiae strains, strain wild type, hits give low values

Measured: normalized growth

Nc1ccc2nonc2c1N
active: S. cerevisiae deletion strains, locus YCL061C, strain MRC1, hits give low values 0.902 | [21] 0.919 | [24] 0.845
inactive: [1] 0.965 | [2] 0.96 | [3] 0.906 | S. cerevisiae deletion strains, locus YDL134C, strain PPH21, hits give low values 0.968 | [4] 0.941 | [5] 0.956 | [6] 0.933 | [7] 0.804 | [8] 0.993 | [9] 0.974 | [10] 0.951 | [11] 0.985 | [12] 0.983 | [13] 0.908 | [14] 0.967 | [15] 0.853 | [16] 0.902 | [17] 0.954 | [18] 0.982 | [19] 0.923 | [20] 0.882 | [22] 0.95 | [23] 0.988 | [25] 0.921 | [26] 0.919 | [27] 0.776 | [28] 0.955

Cc1ccc(Sc2ccc([N+](=O)[O-])cc2/C=C2\SC(=S)NC2=O)cc1
inactive: [1] 0.963 | [2] 0.992 | [3] 0.99 | [4] 0.982 | [6] 0.98 | [8] 0.991 | [9] 1 | [10] 0.997 | [11] 0.976 | [12] 0.979 | [14] 0.999 | [15] 0.82 | [17] 0.897 | [18] 0.984 | [19] 0.978 | [21] 0.996 | [22] 0.887 | [23] 0.969 | [24] 0.903 | [25] 0.963 | [26] 0.924 | [28] 0.982
active: [5] 0.859 | [7] 0.615 | [13] 0.324 | [16] 0.744 | [20] 0.524 | [27] 0.553
